PTHR1 ag = activates the human parathyroid hormone receptor PTHR1 | AID 743266 | actives 0.075% (n = 410,000) | HEK293 GP2 PTHR1 cells, GloSensor cAMP luminescence, 1 h | Potency, µM (titrated, usually from 115 µM), for the others: at the top dose activation, most hits filed as activators; note: nearly all actives have a fitted effect of over 55% in size
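HEK-293-derived GP2 cells expressing PTHR1 and a GloSensor cAMP reporter, 3,000/well, plated overnight, given luciferin plus IBMX (each 0.5 mM as added) for 1 h at 37 °C, then compound for 1 h at 37 °C. Luminescence was read after 15 min at room temperature.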
HEK293 tox = cytotoxicity in counter-screen for GLP-1R inverse agonists. Potency, µM (series often up to 38.3 µM), for inactives: top-dose activity change, negative = inhibition, usual class: inhibitors. HEK293 cAMP-luciferase reporter cells, luminescence, 24 h. actives 0.13% (n = 410,000). AID 624418;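 note: loss of luciferase light is scored as toxicity; % is set by controls: 0 for no effect and ±100 for the full control effect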
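MLSMR compounds, 24 hr on cells at 37 deg C/5% CO2; luminescence after luciferase reagent (12 min RT). Inhibition counted as the undesired cytotoxic outcome.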
GLP1R inv ag = acts as inverse agonist at human GLP-1 receptor; P43220; HEK293 GLP-1R CRE-luciferase, luminescence, 24 h; GLP-1R form is constitutively active; Potency, µM (doses to about 38.3 µM), for the others: at the highest dose activity change, negative = inhibition, usual class: inhibitors; actives 1.6% (n = 410,000); AID 624417; note: % is set by controls: 0 for no effect and ±100 for the full control effect; nearly all actives have a fitted effect of over 55% in size
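Inverse agonists were sought by their lowering of basal cAMP reporter luciferase output in HEK293 cells stably carrying constitutively active human GLP-1R, after 24 h compound treatment.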
GLP1R ag = agonists of human GLP-1 receptor; P43220; HEK293 GLP-1R CRE-luciferase, luminescence, 4-6 h; cells express a hypersensitive GLP-1R form; Potency, µM (top dose mostly 45.6 µM), without a hit: at the highest dose activation, actives largely listed as activators; actives 0.007% (n = 380,000); AID 624172; note: % of control where 0% means no effect
Starred values were filed as active, the others as inactive; i = inactive; ? = inconclusive; . = no result given; [ ] = dose if it differs, or a comment. Hits are enriched below; roughly 1.7% of the tested compounds scored in any of these assays. Calls come from the whole dose curve; as a rule, active = well fitted curve in the direction sought with a large enough effect; inconclusive = small, poorly fitted or top-dose-only effect, or another doubt; inactive = no such curve, though single readings can be large; an effect the other way counts as inactive or inconclusive. Potency is the fitted concentration of half-maximal effect.

SMILES | PTHR1 ag | HEK293 tox | GLP1R inv ag | GLP1R ag
CC(=O)c1cccc(NC(=O)c2nc3ccccc3n(C)c2=O)c1 | i | -20% | 1% | .
O=C(NCc1ccncc1)c1cccc(S(=O)(=O)NCc2ccccc2)c1 | -8% | -8% | 5% | 2%
COc1cc(OC)c(NS(=O)(=O)c2ccc3c(c2)CCCN3C(C)=O)cc1Cl | -18% | 7% | -18% | .
COc1ccc(NC(=O)Nc2nnc(SCC(=O)Nc3cccc(C)c3C)s2)cc1 | i | 2% | 26% | .
COc1ccc(NC(=O)c2ccco2)cc1NC(=O)c1ccc(OC(C)C)cc1 | -15% | -2% | ? | .
Cc1ccc(OCC(=O)Nc2ccc(S(=O)(=O)N(C)C3CCN(C)CC3)cc2)c(C)c1 | i | -16% | 2.2µM* | 12%
C=CCC1(CC=C)CCCN1C(=O)c1cc(COc2ccc(F)c(F)c2)on1 | -69% | 8% | 2.8µM* | 4%
CCOc1ccc(-n2cc(-c3ccccc3)c3c(N4CCC(C)CC4)ncnc32)cc1 | i | -9% | ? | .
O=C(Oc1cccc2cccnc12)c1cccc(N2C(=O)C3C4CCC(C4)C3C2=O)c1 (centres undefined) | 5% | 2.5µM* | 2.8µM* | 1%
CCn1nc(C)c2c(-c3ccccc3)cc(=O)n(C(C)C(=O)NCc3ccc(C)cc3)c21 (centres undefined) | -19% | 8% | ? | .
CCn1c2ccccc2c2cc(NC(=O)CNCC3CCCO3)ccc21 (centres undefined) | i | -11% | 10µM* | 10%
COc1ccc(C(=O)NC2CCCN(Cc3ccc(Cl)cc3)C2)c(OC)c1 (centres undefined) | -31% | -16% | 7.9µM* | 12%
Cc1nc(N2CCN(c3ccccn3)CC2)c2c(C)c(C(=O)Nc3ccc(Br)cc3C)sc2n1 | -6% | -6% | 7% | 0%
C[C@@]12C(=O)N(c3ccc(F)cc3)C(=O)N1[C@@H]1c3ccccc3OC[C@@H]1[C@H]2c1ccccc1 | 14% | -6% | 10µM* | 0%
CCC(=O)Nc1ccc(-c2ccc(N3CCC(C)CC3)nn2)cc1 | -3% | 5% | 7.9µM* | 0%
O=S(=O)(c1ccc(Br)cc1)c1nc(-c2ccco2)oc1SCc1ccccc1Cl | -37% | 24% | ? | .
Cc1ccccc1OCCSc1nc2ccc(NC(=O)c3cccc(F)c3)cc2s1 | -47% | -21% | ? | .
CCN(CCCNc1ncnc2nc[nH]c12)c1cccc(C)c1 | -34% | 12% | -25% | 2%
Cc1ccsc1/C=N/Nc1nc(=O)[nH]nc1C | -13% | ? | 3.5µM* | 0%
O=C(Nc1ccc(Oc2cccnc2)cc1)c1ccc([N+](=O)[O-])cc1 | -12% | 15% | -11% | 4%
CC(C)NC(=S)N=Nc1c(O)[nH]c2ccc([N+](=O)[O-])cc12 | -25% | 2.5µM* | ? | 10%
CC1CCCC(C)N1C(=O)Cn1cc(/C=C2/C(=O)Nc3ccccc32)c2ccccc21 (centres undefined) | -14%[57.5 µM] | ? | 5.6µM* | 0%
COc1ccccc1NC(=S)NC1CCCCC1 | -18% | -1% | -19% | 0%
COc1ccc2c(c1)c1c(c(=O)n(-c3cc(Cl)ccc3C)c(=O)n1Cc1ccc(F)cc1)n2C | -14% | -10% | 11% | 1%
COC(=O)c1cccc(C23CC4(C2)[C@H](CN(C)[C@@H]4c2ccccc2)C3c2ccc(C(F)(F)F)cc2)c1 (some centres undefined) | i | 9% | -27% | -3%
SMILES | PTHR1 ag | HEK293 tox | GLP1R inv ag | GLP1R ag
CC(C)(C)OC(=O)NCCCCCc1nnc(SCc2c(F)cccc2Cl)o1 | -1% | -2% | 10µM* | 14%
CC(C)c1ccc(NC(=O)C2CCCN2S(=O)(=O)c2ccc3nc(-c4ccccc4)[nH]c3c2)cc1 (centres undefined) | -12% | -13% | 8.9µM* | .
CCC(NC(=O)CNC(=O)c1ccc2c(c1)OCO2)c1ccc(Br)cc1 (centres undefined) | -21% | 0% | 13µM* | -11%
COc1ccc(C(=O)NC(=S)Nc2ccccc2N2CCCCC2)cc1[N+](=O)[O-] | i | ? | 1.1µM* | 9%
COc1cccc(NC(=O)CN(C)C(=O)c2ccccc2OCc2c(C)noc2C)c1 | -67% | -9% | 1% | 8%
CCCCCC(=O)N1C[C@@H](n2cc(-c3ccc(F)cc3)nn2)[C@H](O)C[C@@H]1c1ccccc1 | -62% | -12% | ? | 8%
COc1ccc(OCC(=O)c2c(O)c3ccccc3oc2=O)cc1 | 18µM* | -1% | 0% | -8%
O=C1CC(=O)N(CCNc2ncc(C(F)(F)F)cc2Cl)C(=O)N1 | i | 17% | 0% | -25%

Screening results as filed in PubChem.
